Hit rate of the full screen: of about 2,100 compounds, about 670 (32%) were called active. Inconclusive results (about 50%) are left out. The list shows a part of the results. Unmarked numbers belong to inactive results. The call rests on the fitted dose curve; in most records, active means well fitted inhibition curve with a large enough effect; inconclusive means small, poorly fitted or top-dose-only effect; inactive means no such curve, though single readings can be large or run the other way.
Assay: CMV-Luciferase Counterscreen for Inhibitors of ATXN expression; further: nearly all actives have a fitted effect of over 55% in size
Settings: HEK-293 CMV-luciferase reporter, luminescence, 24 h; series mostly up to 57.5 µM; activity change, negative = inhibition: at the top concentration
With `Cc1cccc(OCCSc2nc3ncnc(N)c3[nH]2)c1` the “activity change, negative = inhibition” value was -5.15% (inactive).
For `O=C(Nc1cnn(C23CC4CC(CC(C4)C2)C3)c1)c1cnn2c(C(F)(F)F)cc(-c3ccco3)nc12`, the Potency was 15.8 µM (active).
Work on `CN(C)c1nc(N/N=C/c2c[nH]c3ccccc23)nc(N2CCOCC2)n1` yielded an activity change, negative = inhibition of -16.1% [at 11.4 µM].
For `CCCCc1ccc(NC(=O)N2CCN(c3cc(C)nc4ccccc34)CC2)c(C)c1`, the Potency was 12.6 µM (active).
With `Cc1csc(NC(=O)COCC(=O)O)c1-c1nc2ccccc2s1` the “activity change, negative = inhibition” value was -1.27% (inactive).
Work on `CCOC(=O)[C@H]1[C@H]2COc3ccc(OC)cc3[C@@H]2N2C(=O)c3cc(OC)c(OC)cc3NC(=O)[C@@]12C` yielded an activity change, negative = inhibition of 6.45% [at 11.4 µM].
In the case of `Oc1ccc(Cl)c2cccnc12`, the “activity change, negative = inhibition” value is reported as -22.2% (inactive).
`O=c1c2ccccc2sc2nc(CCl)nn12` gave an activity change, negative = inhibition of -24% [at 11.4 µM].
For `O=C(COc1nsnc1N1CCOCC1)N/N=C/c1ccccc1O`, the Potency was 11.2 µM (active).
In the case of `NS(=O)(=O)c1ccc(CCNC(=O)c2cc(-c3ccccn3)nc3ccc(Br)cc23)cc1`, the “activity change, negative = inhibition” value is reported as -21.8% (inactive).
In the case of `CC(C)(C)c1cc(C(=O)N/N=C/c2ccc([N+](=O)[O-])s2)n[nH]1`, the Potency is reported as 11.2 µM (active).
With `CCOc1cc(C=C(C(=O)OC)C(=O)OC)ccc1OCc1ccc([N+](=O)[O-])cc1` the Potency was 25.1 µM (active).
In the case of `Cc1cc(N/N=C\c2ccc(Br)cc2)nc(-n2nc(C)cc2C)n1`, the “activity change, negative = inhibition” value is reported as 1.75% (inactive).
For `O=C(NCCc1csc(-c2cccnc2)n1)c1cccc(Cl)c1`, the “activity change, negative = inhibition” value was -26.6% (inactive).
For `O=C(N/N=C/c1ccc([N+](=O)[O-])s1)c1ccccc1`, the Potency was 7.94 µM (active).
In the case of `NNC(=O)c1nc(-c2ccccc2)cc(-c2ccccc2)n1`, the “activity change, negative = inhibition” value is reported as 23.1% (inactive).
With `CCN(CC)CCCNc1nc2ccccc2c2nc(-c3ccncc3)nn12` the Potency was 12.6 µM (active).
For `COc1cc(Nc2ncc3c(n2)CCN(C(=O)Nc2ccc(C(C)C)cc2)C3)cc(OC)c1OC`, the activity change, negative = inhibition was -3.4% [at 11.4 µM].
With `O=C(CN1C(=O)c2ccccc2S1(=O)=O)N1CCc2ccccc21` the Potency was 0.224 µM (active).
With `COc1ccc(/C=N/NC(=O)c2cccc([N+](=O)[O-])c2)c2ccccc12` the activity change, negative = inhibition was -1.17% [at 11.4 µM].
In the case of `COc1ccc2c(c1)CC(N1CCN(C)CC1)c1cc(OC)ccc1S2` (centres undefined), the Potency is reported as 28.2 µM (active).
With `Cc1ccc(/C=C2\SC(=S)N(CCCC(=O)Nc3ccc(O)cc3)C2=O)cc1` the Potency was 3.16 µM (active).
In the case of `CC(=O)NC(c1ccco1)c1cc(Cl)c2cccnc2c1O` (centres undefined), the Potency is reported as 7.94 µM (active).
In the case of `COC(=O)c1ccc(N2CCOCC2)c(NC(=O)Nc2cccc(OC)c2)c1`, the activity change, negative = inhibition is reported as 2.86% [at 11.4 µM].
With `O=C(N/N=C/c1cc([N+](=O)[O-])ccc1O)c1cc(-c2ccccc2)nc2ccccc12` the Potency was 1.78 µM (active).
In the case of `COc1cc(C=CC(=O)c2cc(OC)c(OC)c(OC)c2)cc(OC)c1OC`, the Potency is reported as 12.6 µM (active).
For `CC(C)(C)c1ccc(C(=O)N2CCCCCC2=O)cc1`, the Potency was 5.01 µM (active).
With `O=C(O)CSc1cc(NS(=O)(=O)c2cccc([N+](=O)[O-])c2)c2ccccc2c1O` the Potency was 3.55 µM (active).
For `S=C(NCc1cccnc1)Nc1ccc(Oc2ccc(Cl)cc2)cc1`, the Potency was 10 µM (active).
With `CN(c1ccccc1)S(=O)(=O)c1ccc(C(=O)Nc2nnc(-c3ccc(F)cc3)o2)cc1` the Potency was 10 µM (active).
With `CC[C@@H]1C(c2cccc(Cl)c2)=NN(c2ccc(Br)cc2)[C@H]1C(=O)N1CCOC1=O` the “activity change, negative = inhibition” value was 3.07% (inactive).
In the case of `CCC(=O)NC(c1ccco1)c1cc(Br)c2cccnc2c1O` (centres undefined), the Potency is reported as 8.91 µM (active).
`COc1cc2cc(C(=O)NC(C)c3cccc4ccccc34)c(N)nc2cc1OC` (centres undefined) gave an activity change, negative = inhibition of -29.5% [at 11.4 µM].
For `CCN(CC)c1nc(-c2ccccn2)nc(-c2ccccc2)c1C#N`, the Potency was 7.08 µM (active).
In the case of `COc1ccc(-c2nn(-c3ccccc3)cc2C(=O)NC(=S)NNC(=O)c2ccncc2)cc1`, the Potency is reported as 8.91 µM (active).
With `Brc1cnc2nc(SCc3nc4ccccc4[nH]3)[nH]c2c1` the activity change, negative = inhibition was 361% [at 11.4 µM].
For `O=C(/C=C\c1ccccc1)NCC(=O)N/N=C/c1ccc(O)cc1O`, the Potency was 25.1 µM (active).
For `CCC(=O)NC(c1ccc(C)cc1)c1cc([N+](=O)[O-])c2cccnc2c1O` (centres undefined), the Potency was 7.08 µM (active).
For `c1cc2c(cc1-c1cnc3n1CCC3)OCCO2`, the “activity change, negative = inhibition” value was 59.6% (inactive).
In the case of `CC1CCCN(c2ncnc3c2cnn3-c2ccc(Cl)cc2)C1` (centres undefined), the Potency is reported as 22.4 µM (active).
For `Cc1ccc(C(=O)CN2C(=O)c3ccccc3S2(=O)=O)cc1`, the Potency was 0.398 µM (active).
With `O=C(N/N=C/c1ccccc1O)c1cccc(C(F)(F)F)c1` the Potency was 0.501 µM (active).
For `COc1ccccc1-c1cc2nc(-c3ccccc3)cc(N3CCN(C(=O)c4ccoc4)CC3)n2n1`, the Potency was 7.94 µM (active).
In the case of `COc1cccc2c1C(=N)c1c(O)c3c(c(O)c1C2=O)CC(O)(C(C)=O)CC3OC1CC(N)C(O)C(C)O1` (centres undefined), the Potency is reported as 0.282 µM (active).
On the % scale 0 is the no-effect control and ±100 the full control effect; potency means the concentration at half of the fitted maximal effect.
